This passage reports INHIBITION results from ChEMBL document CHEMBL4513216, “Probing the Open Global Health Chemical Diversity Library for Multistage-Active Starting Points for Next-Generation Antimalarials” (ACS Infect Dis, 2020).

Each structure is given as a SMILES string. About 8,600 (12%) of roughly 69,000 compounds showed an effect of 50% or more. The entries come from a sample that favours strong results as a whole.

In the experiment the test system is Plasmodium berghei. The experiment can be described thus: Screen against P. berghei liver stage (PbLuc), transformed with Luciferase, at 10uM. The experiment is classed as functional, HepG2. Particulars: tested at 10 uM.
Consider `O=C(c1cc(C2CCCCN2C(=O)C2CCC2)n[nH]1)N1CCOCC1` (stereo not drawn), for which the INHIBITION was -22.6%.
On to `COc1cccc(C2CC(=O)Nc3c2cnn3C(C)(C)C)c1` (stereo not drawn), for which the INHIBITION is listed as -38.6%.
`N#Cc1ccsc1NC(=O)CCN1CCn2c(nnc2C2CC2)C1`: the INHIBITION worked out at -25.9%.
The value for `Cc1ccc(Oc2ncccc2C(=O)N(C)CCCN(C)C)c(C)c1` was 13.5%.
The figure for `COCCNc1ncc(-c2onc(C)c2C)c(-c2ccco2)n1` is 31.85%.
The value for `CCc1cccc(C)c1NC(=O)NCCCN(CC)S(C)(=O)=O` was -17.7%.
With `CC1(c2[nH]ncc2C(N)=O)CCN(c2ncccn2)CC1`, the INHIBITION came out at 26.3%.
The figure for `CC(C)Oc1ncnc2c1CCN(Cc1ccoc1)CC2` is 8.85%.
The figure for `CCN(Cc1ccncc1)CC1(O)CCN(C(=O)c2cccc(C)c2)C1` (stereo not drawn) is -9.32%.
The value for `CN(C)S(=O)(=O)c1ccc(CSCC(=O)NC(C)(C)C)o1` was 17.9%; that for `Cc1cnc(C(=O)N2CCCN(c3nc(C)cs3)CC2)cn1` was -5.25%; that for `Cc1occc1C(=O)Nc1ccnc(OC2CCOC2)c1` (stereo not drawn) was 7.84%.
As to `O=C(c1cccc(-c2ncc[nH]2)c1)N1CCC(N2CCCC(O)C2)CC1` (stereo not drawn), the INHIBITION came to 57.2%.
As for `CNC(=O)[C@@H](c1ccccc1OC)N1CCC[C@H]1C(=O)NC(C)(C)C`, the INHIBITION came out at -22.4%.
With `COc1cccc2c1ccn2CC(=O)N1CCCC(C(=O)O)C1` (stereo not drawn), the INHIBITION is 31.7%.
For `CCOC[C@@H]1CCC[C@@]12CN(Cc1cccnc1)CCO2`, the INHIBITION was determined as 48.6%.
On to `Cc1cc(C(=O)NCc2cccnc2N2CCCC(O)C2)[nH]n1` (stereo not drawn), for which the INHIBITION is 34.5%.
On to `CC(C)[C@H](C)NC1CCN(c2ccc(-c3cscn3)cc2)CC1`, for which the INHIBITION worked out at 81.4%.
The figure for `c1ccc(CN2CC[C@@H]3O[C@@H](COCC4CCOCC4)CC[C@@H]32)nc1` is 22.7%; for `Cc1ccc(N(CC(=O)N2CCCCC2)C(=O)C2COCCO2)cc1` (stereo not drawn) it is 11.6%.
`CC(C)C1CCCN1CC(=O)NCc1ccc(OCC(N)=O)cc1` (stereo not drawn): the INHIBITION came out at 12.8%.
With `CCOc1ccc(C#N)cc1NCc1cc(C)on1`, the INHIBITION was 51.7%.
The value for `COCCNC(=O)c1ccc(NCc2c(C)noc2C)cc1Cl` was 2.03%; that for `OCC1CCN(c2ccc(NCc3ccsc3)nc2)CC1` was 54.4%; that for `Cc1ncsc1CCN(C)C(=O)C(c1cccnc1)N1CCOCC1` (stereo not drawn) was 0.266%.
`CCCS(=O)(=O)N1Cc2nccn2CC(CN2CCCC2)C1` (stereo not drawn): the INHIBITION is given as 30.3%.
The value for `CN(CC1COc2ccccc2O1)C(=O)c1ccc(-c2cn[nH]c2)nc1` (stereo not drawn) was 2.18%; that for `O=C(c1cccnc1)N1C[C@@H](c2ccccc2)[C@@]2(CCNC2=O)C1` was -0.554%; that for `COCCN1C(=O)[C@@H]2CC[C@H]1CN(S(=O)(=O)c1ccc(OC)cc1)C2` was 1.56%.
The figure for `CCc1nnc(SCC(=O)N2C[C@H]3CC[C@@H](C2)N(CC=C(C)C)C3)[nH]1` is 26.7%; for `CNC(=O)c1ccc(C2CN(C(=O)c3cnn(C)c3)CCO2)nc1` (stereo not drawn) it is 29.2%; for `CC(CNC(=O)CCc1ccccn1)c1ccsc1` (stereo not drawn) it is 22.2%.
The value for `Cn1c(C2CC2)nc2cc(NC(=O)C3CC=CC3)ccc21` was -22.4%.
In the case of `O=C(c1ccc2c(c1)CCC2)N1CCC(c2n[nH]c(C3CC3)n2)CC1`, the INHIBITION is -19.6%.
Consider `O=C(c1ccoc1)N1CCCC2(CCC(=O)N2Cc2cccnc2)C1` (stereo not drawn), for which the INHIBITION was 42.3%.
The value for `Cc1ccc(F)cc1C(=O)N1CCOCC12CCCC2` was 69.1%.
As to `Cn1ncc2ccc(C3CCCN(C(=O)Cc4cccs4)C3)nc21` (stereo not drawn), the INHIBITION was found to be 58.5%.
The figure for `O=C(C1CC=CC1)N1C[C@@H](OCc2cccnc2)[C@H]2OCCC[C@H]21` is 0.72%; for `Cc1cnn(CCNCc2csc(-c3ncccn3)n2)c1` it is 27.95%.
Take `c1nc(N2CCCCC2Cn2cncn2)c2sccc2n1` (stereo not drawn): the INHIBITION was 6.65%.
For `Cc1n[nH]c(C)c1CCc1n[nH]c(=O)n1Cc1cccs1`, the INHIBITION is reported as -54.9%.
For `CNc1cc(N2CCCC2CNCc2ccc(Cl)o2)ncn1` (stereo not drawn), the INHIBITION turned out to be 56.9%.
The value for `CNC(=O)CCOC(=O)c1cccc(-n2ccc(C(F)(F)F)n2)c1` was 24.8%; that for `CCC[C@H]1CN(S(=O)(=O)N(C)Cc2ccccc2)C[C@@H]1N` was 77.5%.
With `COc1ccc(-c2cn3c(n2)CO[C@@H](CNCc2nccn2C)C3)cc1`, the INHIBITION is reported as 16.2%.
The figure for `Cc1cccc2[nH]c(C3CCCN(Cc4ccccc4C(=O)O)C3)nc12` (stereo not drawn) is 37.6%.
Turning to `O=C(CCNS(=O)(=O)c1ccc(F)c(F)c1)NCc1ccoc1`, the INHIBITION is 35.4%.
The value for `Cc1cnc(NC(=O)N2CCCC2)s1` was -1.58%; that for `CS(=O)(=O)NC1CCN(C(=O)NCc2ccccn2)CC1` was -27.9%; that for `O=C(N1CCOCC1)[C@@]12CCO[C@@H]1CCN(Cc1ccncc1)C2` was 83.2%.
As to `CO[C@H]1CCN(Cc2ccccn2)[C@@H]2CN(Cc3ccco3)C[C@H]12`, the INHIBITION amounted to -11.1%.
On to `CCO[C@H]1C[C@@H](O)C12CCN(C(=O)CCN1CCCC1=O)CC2`, for which the INHIBITION amounted to 14.5%.
Take `CCN(CCCc1ccccc1C)S(C)(=O)=O`: the INHIBITION is reported as 14.1%.
The figure for `NC(=O)CCN1CCc2onc(-c3ccccc3F)c2C1` is -62.1%.
In the case of `O=C(N1CCCCC1)N1CCN(CC(O)c2ccc(F)cc2)CC1` (stereo not drawn), the INHIBITION turned out to be 9.25%.
The value for `NC1(c2nc(-c3ccccc3)cc(=O)[nH]2)CCCCC1` was -10.1%.
On to `COCCN1C(=O)CCC12CCN(C(=O)NC(C)C)CC2`, for which the INHIBITION worked out at -38.4%.
The figure for `CCc1nc(C(=O)N2CC(C(C)C)Nc3ccccc32)c[nH]1` (stereo not drawn) is 3.13%; for `Cc1nc(CNCc2cccnc2Oc2ccc(C)c(F)c2F)c[nH]1` it is 75.3%.
On to `O=C(O)C1(n2ccc(-c3ccco3)n2)CCN(Cc2cccnc2)CC1`, for which the INHIBITION is listed as 1.48%.
The figure for `O=C(NCc1nc(NC2CCCC2)c2cc(Cl)ccc2n1)c1cscn1` is 54.6%.
Take `Cc1cc(-c2cnc(N3CCC(C(N)=O)CC3)nc2C(C)C)on1`: the INHIBITION came out at 77.1%.
The value for `Fc1ccc(CN2CCC3(CC2)CC(c2cccnc2)CO3)cc1` (stereo not drawn) was 15.4%; that for `CC(=O)N1CCN(Cc2nnc(C(C)(C)C)o2)CC1` was -33.2%; that for `CC(C)c1nsc(N2CCC(OCCN3CCOCC3)CC2)n1` was 54.6%.
In the case of `COc1ncccc1C(=O)N1CC[C@H]2C[C@@H](C)O[C@@H]2C1`, the INHIBITION is -40.3%.
The value for `CCc1nc(N2CCCC(CCCOC)C2)c2cnn(C)c2n1` (stereo not drawn) was 49.4%.
As to `Cc1nc(C)n(CC2CCCN(c3ncnc4sccc34)C2)n1` (stereo not drawn), the INHIBITION worked out at 72.9%.
The figure for `CC(C)c1nc(CN2CCOC(Cn3cncn3)C2)no1` (stereo not drawn) is -15.5%.
The value for `NC1(c2nc(-c3ccccc3)cc(=O)[nH]2)CCCC1` was -13.7%.
The value for `COC(=O)CCNC(=O)c1ccc(OCc2ccccc2)nc1` was -8.91%; that for `Brc1ccc(CNCc2nnc3n2CCC3)s1` was 36.7%; that for `O=C(NC[C@]12COC[C@H]1CN(Cc1ccco1)C2)c1ccccc1` was 54.7%.
